Assay results as given in PubChem BioAssay (Tox21).
Inconclusive results are not listed. Activity calls are given as the source filed them. Unless noted, calls come from the whole dose curve; as a rule, active = well fitted curve in the direction sought with a large enough effect in the repeat runs; inconclusive = weak or mixed curves; inactive = no such curve, though single readings can be large; an effect the other way counts as inactive or inconclusive.

Columns and labels:
[1] = qHTS assay to identify small molecule agonists of the hypoxia (HIF-1) signaling pathway - cell viability counter screen (AID 1224844; calls by dose curve; note: nearly all actives have a fitted effect of over 50% in size)
In short: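 Cytotoxicity measured by CellTiter-Glo ATP luminescence in the wells also read for beta-lactamase signal. Cells were HRE-bla ME-180 (2,000/well, 0.5% dialyzed FBS), exposed to compounds for 17 h at 37C.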

[2] = qHTS assay to identify small molecule agonists of H2AX (AID 1224845; active = well fitted activation curve with a large enough effect in the signal ratio in the repeat runs, not every such curve was filed as active; the % refers to the signal ratio)
In short: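 Wild-type CHO-K1 cells, plated overnight, exposed 3hr at 37C to 15 concentrations (0.76% DMSO final). Lysed, then HTRF anti-pH2AX (S139) cryptate and anti-H2AX-d2 antibodies, 24 hr room temperature; 665/620 nm emission read.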

[3] = qHTS assay to identify small molecule agonists of the hypoxia (HIF-1) signaling pathway (AID 1224846; active = well fitted activation curve with a large enough effect in the signal ratio in the repeat runs, not every such curve was filed as active; the % refers to the signal ratio)
In short: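 Compounds added to ME-180 cells carrying hypoxia-response-element beta-lactamase reporter (0.5% dialyzed FBS, 5 h preplating), 17 h at 37C; agonist activity detected by CCF4-AM B/G FRET read-out.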

[4] = qHTS assay to identify small molecule antagonists of the estrogen related receptor (ERR) signaling pathway from Tox21 library (AID 1224848); note: nearly all actives have a fitted effect of over 50% in size
In short: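 Compounds dissolved in DMSO are pin-transferred onto ERR reporter cells (2,000 per well) that have settled for 6 h at 37 C. Plates then incubate 18 h at 37 C before ONE-Glo luciferase reagent and a luminescence read 30 min later.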

[5] = qHTS RealTime-Glo MT Cell Viability Assay in HepG2 cells - 24 hour (AID 1224867); note: nearly all actives have a fitted effect of over 50% in size
In short: (§1)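 qHTS, HepG2, 600 cells/well, RealTime-Glo (NanoLuc + prosubstrate) added with cells; 5 h preincubation; DMSO compound addition; 37 C; luminescence at 0/8/16/24/32/40 h.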

[6] = qHTS RealTime-Glo MT Cell Viability Assay in HEK293 cells - 32 hour (AID 1224868); note: top concentration of the series differs between compounds; nearly all actives have a fitted effect of over 50% in size
In short: (§2)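 Assay medium contained NanoLuc luciferase plus cell-permeant prosubstrate, added with HEK293 cells at 600 cells/well. After 5 h at 37 C/5% CO2 compounds were added; plates stayed at 37 C for 40 h with serial luminescence reads.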

[7] = A CellTox Green Cytotoxicity Assay to monitor cytotoxicity in HEK293 cells - 0 hour (AID 1224869); note: nearly all actives have a fitted effect of over 50% in size
In short: (§3)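 Fluorescence from a DNA-binding dye excluded by viable cells was measured repeatedly in the same HEK293 wells (600 cells/well) during continuous compound exposure at 37 C. Each assay gives one read point: 0, 8, 16, 24, 32 or 40 h.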

[8] = A CellTox Green Cytotoxicity Assay to monitor cytotoxicity in HEK293 cells - 40 hour (AID 1224871); note: nearly all actives have a fitted effect of over 45% in size
In short: as §3

[9] = qHTS RealTime-Glo MT Cell Viability Assay in HepG2 cells - 8 hour (AID 1224873); note: nearly all actives have a fitted effect of over 55% in size
In short: (§4)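 HepG2 cells (600/well) mixed with RealTime-Glo MT reagent, settled 5 h at 37 C/5% CO2 before compound addition. Nonlytic NanoLuc luminescence from viable-cell prosubstrate reduction read repeatedly during 40 h treatment at 37 C.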

[10] = qHTS RealTime-Glo MT Cell Viability Assay in HEK293 cells - 40 hour (AID 1224874); settings: RealTime-Glo luminescence; max response: stronger effect = lower value; note: nearly all actives have a fitted effect of over 50% in size
In short: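 Luminescence, which tracks viable cell number through reduction of the prosubstrate to a NanoLuc substrate, was read over continuous 37 C culture. Cells (600/well) were premixed with reagent and rested 5 h before 23 nL of compound in DMSO was pinned.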

[11] = A CellTox Green Cytotoxicity Assay to monitor cytotoxicity in HEK293 cells - 24 hour (AID 1224875); note: nearly all actives have a fitted effect of over 45% in size
In short: as §3

[12] = qHTS RealTime-Glo MT Cell Viability Assay in HepG2 cells - 32 hour (AID 1224877); note: nearly all actives have a fitted effect of over 55% in size
In short: as §1

[13] = A CellTox Green Cytotoxicity Assay to monitor cytotoxicity in HepG2 cells - 40 hour (AID 1224879); note: nearly all actives have a fitted effect of over 40% in size
In short: (§5)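 Real-time cytotoxicity: fluorescence of a cell-impermeant cyanine dye binding DNA of dead HepG2 cells, measured repeatedly (0–40 h) during compound exposure at 37 C. Cells seeded 600/well with reagent, dosed after 5 h.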

[14] = qHTS assay to identify small molecule agonists of H2AX - cell viability counter screen (AID 1224847; calls by dose curve; note: top concentration of the series differs between compounds; nearly all actives have a fitted effect of over 30% in size)
In short: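 Counter-screen for viability: CellTiter-Glo ATP luminescence read after 3 h compound treatment (15-point titration, 0.76% DMSO final) of CHO-K1 cells at 37C, with 30 min room-temperature reagent incubation.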

[15] = qHTS RealTime-Glo MT Cell Viability Assay in HepG2 cells - 40 hour (AID 1224870); note: nearly all actives have a fitted effect of over 50% in size
In short: as §4

[16] = A CellTox Green Cytotoxicity Assay to monitor cytotoxicity in HepG2 cells - 16 hour (AID 1224876); note: nearly all actives have a fitted effect of over 45% in size
In short: as §5

[17] = A CellTox Green Cytotoxicity Assay to monitor cytotoxicity in HepG2 cells - 24 hour (AID 1224878); note: nearly all actives have a fitted effect of over 45% in size
In short: as §5

[18] = qHTS assay to identify small molecule agonists of the estrogen related receptor (ERR) signaling pathway from Tox21 library (AID 1224849; calls by dose curve; note: nearly all actives have a fitted effect of over 15% in size); settings: ERR reporter cell line, ONE-Glo luciferase, 18 h; at 92.4 µM (top of the series) unless noted
In short: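 Luminescent agonist read-out (One-Glo, 30-minute room-temperature incubation) following 18-hour compound treatment at 37 C of the ERR cell line, which had been plated 6 hours before dosing.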

[19] = qHTS RealTime-Glo MT Cell Viability Assay in HEK293 cells - 16 hour (AID 1224872)
In short: as §2
% is set by controls: 0 for no effect and ±100 for the full control effect.

O=C(Oc1ccccc1)c1ccc2ccccc2c1O
inactive: Potency [1] | Potency [2] | outcome [3] | Potency [4] | Potency [5] | Potency [6] | Potency [7] | Potency [8] | Potency [9] | max response [10] -20.6% | Potency [11] | Potency [12] | Potency [13]

COc1ccc(-c2cc(C(F)F)nn2-c2ccc(S(N)(=O)=O)cc2)cc1F
inactive: Potency [1] | Potency [2] | outcome [3] | Potency [14] | Potency [5] | Potency [7] | Potency [15] | Potency [8] | Potency [9] | Potency [11] | Potency [16] | Potency [12] | Potency [17] | Potency [13]

CCN(CC)c1cccc(O)c1
inactive: outcome [3] | Potency [14] | Potency [4] | activity change, positive = activation [18] 2.77% | Potency [5] | Potency [7] | Potency [15] | Potency [8] | Potency [19] | Potency [9] | max response [10] 7.38% | Potency [11] | Potency [16] | Potency [12] | Potency [17] | Potency [13]

CC(=O)OC(C)C[N+](C)(C)C (stereo not drawn)
inactive: Potency [1] | Potency [14] | Potency [4] | activity change, positive = activation [18] 7.44% [at 42.5 µM] | Potency [5] | Potency [6] | Potency [15] | Potency [19] | Potency [9] | max response [10] -1.13% | Potency [11] | Potency [16] | Potency [12] | Potency [17]

Cc1cccc2sc(N)nc12
inactive: Potency [1] | Potency [2] | outcome [3] | Potency [14] | Potency [6] | Potency [7] | Potency [15] | Potency [8] | Potency [19] | Potency [9] | max response [10] 25.1% | Potency [11] | Potency [16] | Potency [12] | Potency [17] | Potency [13]

CC(C)(C)S
inactive: Potency [2] | Potency [14] | Potency [4] | Potency [5] | Potency [6] | Potency [7] | Potency [15] | Potency [19] | Potency [9] | max response [10] -0.0448% | Potency [11] | Potency [16] | Potency [12] | Potency [17] | Potency [13]

C1CCCCC1
inactive: Potency [1] | Potency [2] | outcome [3] | Potency [4] | activity change, positive = activation [18] 7.76% | Potency [5] | Potency [6] | Potency [7] | Potency [15] | Potency [8] | Potency [19] | Potency [9] | max response [10] 1.11% | Potency [11] | Potency [16] | Potency [12] | Potency [17] | Potency [13]

Cc1ccc2nc(N)[nH]c(=O)c2c1Sc1ccncc1
inactive: Potency [1] | outcome [3] | Potency [14] | activity change, positive = activation [18] -24.3% [at 42.5 µM] | Potency [7] | Potency [15] | Potency [8] | Potency [19] | Potency [11] | Potency [12] | Potency [17] | Potency [13]
